# Data from PubChem BioAssay.
# Calls of active or inactive are those of the source. Unless noted, how the calls were made is not given here.
# Experiments:
# [1] = A549 cell viability effects, profiling panel, calcein-AM fluorescence, 48 h, basal (AID 1162); details: higher = more signal; further: test concentration not given here
# [2] = adipocyte viability effects, profiling panel, cell-based, 3T3-L1 adipocytes, calcein-AM fluorescence, 48 h, basal (AID 1163); details: 3T3-L1 adipocytes viability, higher = more signal; further: test concentration not given here
# [3] = HepG2 cell viability effects, profiling panel, calcein-AM fluorescence, 48 h, basal (AID 1164); details: higher = more signal; further: test concentration not given here
# [4] = MM1S cell viability effects, profiling panel, calcein-AM fluorescence, 48 h, basal (AID 1165); details: higher = more signal;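 further: viability of MM1S multiple myeloma cells under basal unstimulated conditions; test concentration not given here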
# [5] = basal RPMI8226 viability, no added stimulus, profiling panel, cell-based, calcein-AM fluorescence, 48 h, PK04 Diversity Set (AID 1166); details: RPMI8226 myeloma viability, higher = more signal;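 further: cells grown under basal conditions without added stimulus; test concentration not given here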
# [6] = basal HepG2 mitochondrial membrane potential changes, profiling panel, cell-based, JC-1 fluorescence, 24 h, 100 nL compound (AID 1167); details: higher = more signal; further: test concentration not given here
# [7] = basal 3T3-L1 adipocyte mitochondrial potential changes, profiling panel, cell-based, JC-1 fluorescence, 3T3-L1 adipocytes, 24 h, 100 nL compound (AID 1168); details: JC-1 mitochondrial fluorescence, higher = more signal, called active from +8 up or from −8 down; further: test concentration not given here
# [8] = basal RPMI8226 mitochondrial membrane potential changes, profiling panel, cell-based, JC-1 fluorescence, 24 h, 100 nL compound (AID 1169); details: RPMI8226 myeloma, JC-1 mitochondrial potential fluorescence, higher = more signal; further: test concentration not given here
# [9] = basal MM1S mitochondrial membrane potential changes, profiling panel, cell-based, JC-1 fluorescence, 24 h, 100 nL compound (AID 1170); details: higher = more signal; further: test concentration not given here
# [10] = A549 lung cancer cell viability effects, profiling panel, resazurin fluorescence, 24 h, PK04 Diversity Set (AID 1171); details: higher = more signal, called active from +8 up or from −8 down; further: test concentration not given here
# [11] = HepG2 liver cancer cell viability effects, profiling panel, resazurin fluorescence, 24 h, PK04 Diversity Set (AID 1172); details: higher = more signal; further: test concentration not given here
# [12] = basal S. cerevisiae growth modulation, no modifier, primary screen, OD600, strain BY4716, 24 h, basal condition (AID 1173); details: OD600, 24 h, higher = more signal, called active from +8 up or from −8 down
# [13] = MM1S myeloma cell viability, profiling panel, resazurin fluorescence, basal, 24 h, PK04 Diversity Set (AID 1174); details: higher = more signal, called active from +8 up or from −8 down;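 further: MM1S multiple myeloma cell line; test concentration not given here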
# [14] = biological target: Dihydroorotate dehydrogenase (quinone), mitochondrial (Plasmodium falciparum (isolate 3D7)) (UniProt Q08210); assay: PfDHODH enzyme inhibitors, primary screen, biochemical, C-terminal His tag, absorbance 600 nm (AID 1175); details: DCIP absorbance 600 nm, higher = more signal, called active from +8 up or from −8 down;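 further: recombinant parasite enzyme with a five histidine tag at its C terminus; test concentration not given here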
# [15] = P. aeruginosa biofilm formation inhibitors, primary screen, strain PAO1, LB-PBS medium, absorbance 600 nm (AID 1176); further: test concentration not given here; details: P. aeruginosa PAO1 growth/biofilm, A600, 12 h; higher = more signal
# [16] = S. cerevisiae RM11-1a growth modifiers, primary screen, strain RM11-1a, OD600, basal, 24 h (AID 1177); details: OD600, 24 h, higher = more signal, called active from +8 up or from −8 down;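 further: cultures grown under basal conditions with no added stressor; test concentration not given here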
# [17] = E. coli acrAB mutant growth effects, primary screen, E. coli filamentation inducers, strain DRC39, OD650, 24 h (AID 1178); details: higher = more signal, called active from +8 up or from −8 down;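 further: growth measured as culture turbidity by optical density at 650 nm; test concentration not given here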
# [18] = E. coli acrAB mutant growth effects, primary screen, E. coli filamentation inducers, strain DRC39, OD650, 48 h (AID 1179);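 further: screen aims at cell division blockers that make cells filament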; details: E. coli DRC39 delta-acrAB growth, higher = more signal, called active from +8 up or from −8 down
# [19] = RPMI8226 myeloma cell viability, profiling panel, resazurin fluorescence, basal, 24 h, PK04 Diversity Set (AID 1180); details: higher = more signal;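 further: RPMI8826 multiple myeloma cell line at 5000 cells per well; test concentration not given here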
# [20] = biological target: E3 ubiquitin-protein ligase XIAP (Homo sapiens) (UniProt P98170); assay: XIAP binders, primary screen, biophysical, small-molecule microarray, fluorescence 635 nm (AID 1181); details: small-molecule microarray binding, higher = more signal;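 further: score merges 667 nm emission and signal to noise over triplicate slides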
# E3 ubiquitin-protein ligase XIAP (Homo sapiens), sequence (P98170 whole entry, looked up): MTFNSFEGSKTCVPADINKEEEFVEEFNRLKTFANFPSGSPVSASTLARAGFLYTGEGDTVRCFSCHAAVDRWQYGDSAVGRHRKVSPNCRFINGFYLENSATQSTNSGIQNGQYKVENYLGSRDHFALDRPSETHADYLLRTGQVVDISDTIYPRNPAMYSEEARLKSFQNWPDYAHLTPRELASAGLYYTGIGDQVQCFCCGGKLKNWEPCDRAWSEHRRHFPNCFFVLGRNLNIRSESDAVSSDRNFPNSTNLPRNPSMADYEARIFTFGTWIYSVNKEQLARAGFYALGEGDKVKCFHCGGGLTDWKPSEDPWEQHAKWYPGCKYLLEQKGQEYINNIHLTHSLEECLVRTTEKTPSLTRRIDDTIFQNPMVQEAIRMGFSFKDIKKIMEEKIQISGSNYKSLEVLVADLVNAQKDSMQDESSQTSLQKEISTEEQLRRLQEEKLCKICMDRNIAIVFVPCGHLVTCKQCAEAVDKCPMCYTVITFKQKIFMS
# Dihydroorotate dehydrogenase (quinone), mitochondrial (Plasmodium falciparum (isolate 3D7)), sequence (Q08210 whole entry, looked up): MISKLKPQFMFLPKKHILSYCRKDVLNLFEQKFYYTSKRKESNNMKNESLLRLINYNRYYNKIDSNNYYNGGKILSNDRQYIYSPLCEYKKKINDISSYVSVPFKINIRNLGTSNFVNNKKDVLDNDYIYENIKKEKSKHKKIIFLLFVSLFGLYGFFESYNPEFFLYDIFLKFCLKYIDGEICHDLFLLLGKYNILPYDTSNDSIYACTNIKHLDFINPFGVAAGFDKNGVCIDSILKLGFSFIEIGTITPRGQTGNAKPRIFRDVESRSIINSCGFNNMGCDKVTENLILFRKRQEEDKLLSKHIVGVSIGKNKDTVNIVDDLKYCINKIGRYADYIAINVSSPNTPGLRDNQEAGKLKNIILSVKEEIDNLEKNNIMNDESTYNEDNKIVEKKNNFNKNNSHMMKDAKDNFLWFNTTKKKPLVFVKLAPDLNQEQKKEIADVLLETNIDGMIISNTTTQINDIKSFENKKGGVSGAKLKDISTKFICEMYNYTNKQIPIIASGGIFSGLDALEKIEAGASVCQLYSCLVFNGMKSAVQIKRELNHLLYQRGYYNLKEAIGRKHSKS
Compound,z-score [1],z-score [2],z-score [3],z-score [4],z-score [5],z-score [6],z-score [7],z-score [8],z-score [9],z-score [10],z-score [11],z-score [12],z-score [13],composite z-score [14],z-score [15],z-score [16],z-score [17],z-score [18],z-score [19],composite z-score [20]
COc1ccc([Si](C)(C)[C@@H]2[C@@H](CC(=O)N(CCO)Cc3ccccc3)O[C@]3(C(=O)N(Cc4cccc(N5CCOC5=O)c4)c4ccccc43)[C@H]2C)cc1,-1.23,0.836,-1.64,-2.66,-3.51,-0.0766,0.0933 (inactive),-1.07,-0.991,-2.25 (inactive),-1.89,0.0608 (inactive),-3.23 (inactive),0.0205 (inactive),1.76 (inactive),2.67 (inactive),0.577 (inactive),-0.463 (inactive),-2.42,-0.02
CCOC(=O)C[C@H]1[C@H](OC(=O)c2cc3ccccc3oc2=O)[C@@H](NC(=O)c2ccc(-c3ccccc3)cc2)c2cc(OCCCO)ccc2N1C(=O)c1ccc2ccccc2n1,0.224,0.198,1.25,0.0181,0.624,0.259,-0.023 (inactive),0.174,-0.122,0.73 (inactive),0.867,0.753 (inactive),0.389 (inactive),-0.0286 (inactive),-0.0218 (inactive),1.54 (inactive),0.97 (inactive),0.211 (inactive),0.0692,0.023
CCCNC(=O)[C@@]1(c2ccc([N+](=O)[O-])cc2)CC(=O)N(C2CCCCC2)[C@@H]1c1ccc(CO)cc1,0.663,0.29,0.196,-0.409,0.46,0.536,-1.19 (inactive),-0.506,0.773,1.13 (inactive),-0.347,0.262 (inactive),0.411 (inactive),0.666 (inactive),0.304 (inactive),1.83 (inactive),0.117 (inactive),-0.194 (inactive),0.543,-0.173
C=CCNC(=O)[C@@H]1[C@H]2C(=O)O[C@H](c3ccccc3)[C@H](c3ccccc3)N2[C@H](c2ccc(O)cc2)[C@@]12C(=O)N(C(=O)OCCOC)c1ccc(C#CC3(O)CCCCCC3)cc12,0.0287,0.284,0.446,0.362,0.895,0.577,0.8 (inactive),0.244,-0.432,0.395 (inactive),0.919,0.444 (inactive),-0.689 (inactive),0.263 (inactive),-0.123 (inactive),0.3 (inactive),0.891 (inactive),0.957 (inactive),0.196,-0.391
COCCOC(=O)N1C(=O)[C@@]2(c3cc(C#Cc4ccc(OC)cc4)ccc31)[C@H](C(=O)Nc1nc3ccccc3s1)[C@H]1C(=O)O[C@H](c3ccccc3)[C@H](c3ccccc3)N1[C@@H]2c1ccc(OCCO)cc1,-0.205,-0.106,-1.07,-1.59,-0.482,-3.17,2.92 (inactive),-0.604,-1.44,-0.0799 (inactive),-0.635,3.03 (inactive),-0.63 (inactive),-0.27 (inactive),2.32 (inactive),3.64 (inactive),-0.358 (inactive),-0.486 (inactive),-0.56,-0.075
C=CCN1C(=O)[C@@]2(O[C@@H](CCn3cc([C@H](O)c4ccccc4)nn3)[C@H]([Si](C)(C)c3ccc(OC)cc3)[C@H]2C)c2cc(N3CCC3=O)ccc21,0.36,0.977,0.0404,-1.12,-2.81,2.18,0.385 (inactive),-1.01,0.219,-1.35 (inactive),-0.721,0.869 (inactive),-1.14 (inactive),0.936 (inactive),1.25 (inactive),2.39 (inactive),0.397 (inactive),0.477 (inactive),-1.09,-0.153
O=C1NC(=O)C2C1C=CC(C(O)c1c(F)cccc1Cl)N2Nc1ccc(Cl)cc1Cl (stereo not given),-2.11,0.0772,-2.82,-3.64,-1.39,-3.44,-0.775 (inactive),-1.06,-1.46,-2.22 (inactive),-3.13,-14.8 (active),-2.21 (inactive),0.0047 (inactive),1.44 (inactive),-1.12 (inactive),-0.854 (inactive),-1.44 (inactive),-2.2,0.482
CC(=O)NCCCC[C@@H]1NC(=O)[C@@H]2C[C@H](C(=O)NCCCC[N+](C)(C)C)[C@H](c3ccc(O)cc3)N2C1=O,-0.431,0.994,-1.29,-0.606,0.274,-1.42,-0.152 (inactive),-0.547,-0.0697,-1.04 (inactive),-0.294,-0.0108 (inactive),-1.23 (inactive),-30.7 (active),2.35 (inactive),0.55 (inactive),-0.0376 (inactive),-1.1 (inactive),-1.2,-0.168
CC(c1ccccc1)C(O)C1C=CC2C(=O)N(c3ccccc3)C(=O)C2N1Nc1ccc([N+](=O)[O-])cc1 (stereo not given),-0.898,-0.755,0.204,0.48,-0.129,-0.411,-1 (inactive),-1.03,-1.44,1.07 (inactive),0.796,0.326 (inactive),0.831 (inactive),0.101 (inactive),0.449 (inactive),0.399 (inactive),-0.821 (inactive),0.434 (inactive),0.538,-0.334
COC(=O)[C@@]1(Cc2ccc(OC)cc2)[C@H]2c3cc(C(=O)N(C)C)n(CCO)c3C[C@H]2CN1C(=O)c1ccccc1,-1.58,0.611,-0.516,-1.25,-0.755,-0.133,-1.36 (inactive),-0.577,-0.327,-0.0699 (inactive),-0.822,0.474 (inactive),-1.23 (inactive),-0.462 (inactive),0.33 (inactive),-0.562 (inactive),-0.748 (inactive),-0.173 (inactive),-0.915,0.0223
COC(=O)c1c(CC[C@@H](CO)NC(=O)N2CCC[C@H]2Cn2cc(Cc3ccccc3)nn2)oc(C(C)=O)c1C(=O)OC,-0.105,-0.25,-0.904,0.823,-1.41,-0.123,-0.0157 (inactive),0.127,-0.236,0.435 (inactive),0.448,-1.36 (inactive),-0.362 (inactive),-0.378 (inactive),-1.27 (inactive),-0.245 (inactive),0.745 (inactive),0.312 (inactive),-0.394,0
C=C(C)C1CCC(C(O)C2C=CC3C(=O)N(C)C(=O)C3N2N2CCCCC2)CC1 (stereo not given),-1.25,-1.16,-0.774,-0.683,-0.665,-1.38,-1.53 (inactive),0.887,-0.31,0.262 (inactive),-0.689,0.08 (inactive),-1.19 (inactive),0.112 (inactive),0.751 (inactive),1.82 (inactive),-0.742 (inactive),-0.654 (inactive),-0.954,0.62
COCCOC(=O)N1C(=O)[C@@]2(c3cc(C#CC4=CCCCC4)ccc31)[C@H](C(N)=O)[C@H]1C(=O)O[C@H](c3ccccc3)[C@H](c3ccccc3)N1[C@@H]2c1ccccc1OCCO,-2.23,0.619,-3.63,-3.29,-3.99,-2.49,2.7 (inactive),-0.819,-1.6,-2.57 (inactive),-2.76,0.132 (inactive),-4.34 (inactive),-0.295 (inactive),2.21 (inactive),1.23 (inactive),-1.4 (inactive),-1.23 (inactive),-5.78,0.0899
O=C1OCC=C[C@H]2OC34C=CCN(Cn5nnc6ccccc65)C(=O)[C@H]3N(CCCO)C(=O)[C@@H]4[C@@H]12 (stereo not given in full),-0.267,0.832,-0.64,0.266,0.0897,-0.541,0.904 (inactive),-0.252,-1.33,-0.813 (inactive),-0.281,-0.68 (inactive),-0.319 (inactive),-2.85 (inactive),-0.0684 (inactive),-0.0325 (inactive),-1.4 (inactive),-1.1 (inactive),-0.509,-0.105
COCCOC(=O)N1C(=O)[C@@]2(c3ccccc31)[C@H](C(=O)N1CCN(c3ncccn3)CC1)[C@H]1C(=O)O[C@H](c3ccccc3)[C@H](c3ccccc3)N1[C@@H]2c1ccc(O)cc1,-0.337,0.176,0.102,-1.41,-0.441,0.745,-0.107 (inactive),0.263,0.0963,1.19 (inactive),-0.0067,0.056 (inactive),0.439 (inactive),-0.437 (inactive),1.81 (inactive),0.953 (inactive),-0.612 (inactive),0.075 (inactive),0.434,-0.222
CC(C)[Si](C#CCCCC#N)(O[C@H](c1ccccc1)c1cn([C@H](CO)Cc2ccccc2)nn1)C(C)C,0.773,-0.0379,-0.0933,0.172,0.231,0.0258,-0.393 (inactive),0.266,-1.47,0.723 (inactive),0.374,-9.13 (active),0.288 (inactive),-0.804 (inactive),1.44 (inactive),-1.8 (inactive),0.178 (inactive),0.362 (inactive),0.289,-0.111
NCCCCCNC(=O)[C@@H]1C[C@@H]2C(=O)NCC(=O)N2[C@@H]1c1cccc(OCCO)c1,-0.507,1.11,-0.531,-0.686,-0.947,1.5,-0.298 (inactive),0.00435,0.53,-0.505 (inactive),-0.727,-0.202 (inactive),0.584 (inactive),-0.73 (inactive),1.29 (inactive),0.561 (inactive),-0.0625 (inactive),-0.485 (inactive),0.974,0.012
